Inconclusive results are not listed. Calls of active or inactive are those of the source. The call rests on the fitted dose curve; in most records, active means well fitted cell-killing curve with a large enough effect; inconclusive means small, poorly fitted or top-dose-only effect, or effect the other way; inactive means no such curve, though single readings can be large or run the other way.
Columns and labels:
[1] = Quantitative High-Throughput drug screen in 47 multiple myeloma cell lines against the NCATS MIPE library collection: SKMM1_PLB cell viability assay (AID 1919863); conditions: SKMM1 myeloma viability, CellTiter-Glo ATP, 48 h; viability: hits give low values; further: nearly all actives have a fitted effect of over 35% in size; on viability: series mostly up to about 46 µM
How it was run: (§1)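 Readout: median RLU from CellTiter-Glo after 5 min at room temperature. Preceding step was 48 h drug treatment of 500 cells/well at 37 °C, 5% CO2, with DMSO-only and media-only control wells.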

[2] = Quantitative High-Throughput drug screen in 47 multiple myeloma cell lines against the NCATS MIPE library collection: U266_ATCC cell viability assay (AID 1919864); further: nearly all actives have a fitted effect of over 35% in size
How it was run: as §1

[3] = Quantitative High-Throughput drug screen in 47 multiple myeloma cell lines against the NCATS MIPE library collection: XG1_PLB cell viability assay (AID 1919866); further: nearly all actives have a fitted effect of over 35% in size
How it was run: as §1

[4] = Quantitative High-Throughput drug screen in 47 multiple myeloma cell lines against the NCATS MIPE library collection: VP6_DJ cell viability assay (AID 1919867); further: nearly all actives have a fitted effect of over 40% in size
How it was run: as §1

[5] = Quantitative High-Throughput drug screen in 47 multiple myeloma cell lines against the NCATS MIPE library collection: PE2_PLB cell viability assay (AID 1919869); further: nearly all actives have a fitted effect of over 35% in size
How it was run: as §1

[6] = Quantitative High-Throughput drug screen in 47 multiple myeloma cell lines against the NCATS MIPE library collection: PCM6_Riken cell viability assay (AID 1919870); further: nearly all actives have a fitted effect of over 30% in size
How it was run: as §1

[7] = Quantitative High-Throughput drug screen in 47 multiple myeloma cell lines against the NCATS MIPE library collection: RPMI8226_ATCC cell viability assay (AID 1919871); further: nearly all actives have a fitted effect of over 30% in size
How it was run: as §1

[8] = Quantitative High-Throughput drug screen in 47 multiple myeloma cell lines against the NCATS MIPE library collection: KMS28BM_JCRB cell viability assay (AID 1919874); further: nearly all actives have a fitted effect of over 35% in size
How it was run: as §1

[9] = Quantitative High-Throughput drug screen in 47 multiple myeloma cell lines against the NCATS MIPE library collection: XG6_PLB cell viability assay (AID 1919865); further: nearly all actives have a fitted effect of over 40% in size
How it was run: as §1

[10] = Quantitative High-Throughput drug screen in 47 multiple myeloma cell lines against the NCATS MIPE library collection: UTMC2_PLB cell viability assay (AID 1919868); further: nearly all actives have a fitted effect of over 55% in size
How it was run: as §1

[11] = Quantitative High-Throughput drug screen in 47 multiple myeloma cell lines against the NCATS MIPE library collection: KMS11_JCRBsus cell viability assay (AID 1919873); further: nearly all actives have a fitted effect of over 50% in size
How it was run: as §1

[12] = Quantitative High-Throughput drug screen in 47 multiple myeloma cell lines against the NCATS MIPE library collection: OPM2_DSMZ cell viability assay (AID 1919872); further: nearly all actives have a fitted effect of over 30% in size
How it was run: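 Steps: seed 500 cells per well; pin-transfer MIPE 4.0 library; incubate 48 h at 37C, 5% CO2, humidified; add CellTiter-Glo, 5 min room temperature; read luminescence.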

[13] = Quantitative High-Throughput drug screen in 47 multiple myeloma cell lines against the NCATS MIPE library collection: OPM1_PLB cell viability assay (AID 1918989); further: nearly all actives have a fitted effect of over 40% in size
How it was run: as §1
Potency means the concentration at half of the fitted maximal effect.

COc1nc(N)nc2c1ncn2[C@@H]1O[C@H](CO)[C@@H](O)[C@@H]1O
inactive: viability [1] 124% | Potency [3] | Potency [4] | Potency [5] | Potency [6] | Potency [7] | Potency [8]
active: Potency [2] 16.6 µM

COc1ncnc(NS(=O)(=O)c2ccc(N)cc2)c1OC
inactive: viability [1] 128% | Potency [2] | Potency [9] | Potency [3] | Potency [5] | Potency [6] | Potency [7] | Potency [8]

CNC(=O)c1cc(Oc2ccc(NC(=O)Nc3ccc(Cl)c(C(F)(F)F)c3)cc2)ccn1
active: Potency [1] 29.6 µM | Potency [2] 23.5 µM | Potency [9] 0.148 µM | Potency [3] 5.9 µM | Potency [4] 8.33 µM | Potency [10] 9.35 µM | Potency [5] 7.43 µM | Potency [6] 7.43 µM | Potency [7] 20.9 µM | Potency [11] 20.9 µM | Potency [8] 20.9 µM

CCOC(=O)c1ccc(OC(=O)CCCCCN=C(N)N)cc1
inactive: viability [1] 127% | Potency [2] | Potency [3] | Potency [5] | Potency [6] | Potency [12] | Potency [11] | Potency [8]

CCN(CC)CCn1c(=O)c(Cc2ccc(OC)cc2)nc2ccccc21
inactive: viability [1] 134% | Potency [2] | Potency [3] | Potency [5] | Potency [6] | Potency [7] | Potency [12] | Potency [11] | Potency [8]

CC(C(=O)O)c1ccc2c(c1)CC(=O)c1ccccc1S2 (stereo not given)
inactive: Potency [13] | Potency [5] | Potency [7] | Potency [12]

CC[C@H](C)C(=O)O[C@H]1C[C@@H](C)C=C2C=C[C@H](C)[C@H](CC[C@@H]3C[C@@H](O)CC(=O)O3)[C@H]21
active: Potency [13] 11.8 µM | Potency [11] 20.9 µM | Potency [8] 23.5 µM
inactive: Potency [6]

Cc1ncc([N+](=O)[O-])n1CCO
inactive: Potency [13] | Potency [3] | Potency [6] | Potency [8]

CO[C@@]12[C@H](COC(N)=O)C3=C(C(=O)C(C)=C(N)C3=O)N1C[C@@H]1N[C@@H]12
active: Potency [1] 20.9 µM | Potency [2] 20.9 µM | Potency [3] 20.9 µM | Potency [5] 20.9 µM | Potency [6] 20.9 µM | Potency [12] 26.4 µM | Potency [11] 2.96 µM | Potency [8] 6.62 µM

COc1ccc(-c2ccc3cc(C(=O)O)ccc3c2)cc1C12CC3CC(CC(C3)C1)C2
active: Potency [2] 5.26 µM | Potency [7] 0.833 µM
inactive: viability [1] 119% | Potency [3] | Potency [11]

O=C(O)c1cc(=O)[nH]c(=O)[nH]1
inactive: viability [1] 112% | Potency [2] | Potency [3] | Potency [4] | Potency [5] | Potency [6] | Potency [7] | Potency [12] | Potency [11]

N[C@@H](Cc1ccc(O)c(O)c1)C(=O)O
inactive: Potency [2] | Potency [9] | Potency [3] | Potency [7] | Potency [8]
active: Potency [1] 26.4 µM

O=C(O)c1ccc(-n2nc(-c3ccccc3O)nc2-c2ccccc2O)cc1
active: Potency [13] 23.5 µM | Potency [6] 23.5 µM
inactive: Potency [12]

COc1ccccc1OCC(O)COC(N)=O (stereo not given)
inactive: viability [1] 136% | Potency [2] | Potency [9] | Potency [3] | Potency [5] | Potency [6] | Potency [7] | Potency [12]

CN1CCN(c2c(F)cc3c(=O)c(C(=O)O)cn(CCF)c3c2F)CC1
inactive: Potency [13] | Potency [3] | Potency [5] | Potency [6] | Potency [8]

Nc1nc(=S)c2[nH]cnc2[nH]1
active: Potency [1] 5.9 µM | Potency [2] 8.33 µM | Potency [9] 1.05 µM | Potency [3] 0.662 µM | Potency [5] 1.66 µM | Potency [6] 7.43 µM | Potency [7] 4.69 µM | Potency [12] 3.72 µM | Potency [11] 4.18 µM | Potency [8] 5.26 µM

CCn1cc(C(=O)O)c(=O)c2cc(F)c(N3CCN(C)CC3)cc21
active: Potency [1] 5.26 µM
inactive: Potency [2] | Potency [3] | Potency [5] | Potency [6] | Potency [11]

C[C@@H](CN1CC(=O)NC(=O)C1)N1CC(=O)NC(=O)C1
active: Potency [3] 14.8 µM
inactive: viability [1] 130% | Potency [2] | Potency [7] | Potency [12] | Potency [11]

CC(=O)[C@H]1CC[C@H]2[C@@H]3CCC4=CC(=O)CC[C@]4(C)[C@H]3CC[C@]12C
active: Potency [13] 8.33 µM | Potency [4] 7.43 µM | Potency [11] 18.7 µM | Potency [8] 16.6 µM

CCCCc1oc2ccc(NS(C)(=O)=O)cc2c1C(=O)c1ccc(OCCCN(CCCC)CCCC)cc1
active: Potency [1] 18.7 µM | Potency [2] 14.8 µM | Potency [9] 8.33 µM | Potency [3] 11.8 µM | Potency [5] 23.5 µM | Potency [6] 11.8 µM | Potency [7] 16.6 µM | Potency [12] 23.5 µM | Potency [11] 11.8 µM | Potency [8] 13.2 µM

COCCCOc1cc(C[C@@H](C[C@H](N)[C@@H](O)C[C@H](C(=O)NCC(C)(C)C(N)=O)C(C)C)C(C)C)ccc1OC
inactive: Potency [13] | Potency [3] | Potency [5] | Potency [7] | Potency [12] | Potency [11] | Potency [8]

Nc1nc(N)nc(-c2cc(Cl)ccc2Cl)n1
inactive: viability [1] 131% | Potency [2] | Potency [3] | Potency [6] | Potency [7]

O=S(=O)(c1cccc2cnccc12)N1CCCNCC1
active: Potency [4] 18.7 µM | Potency [6] 16.6 µM
inactive: viability [1] 125% | Potency [2] | Potency [7]

COC(=O)Nc1nc2ccc(C(=O)c3ccccc3)cc2[nH]1
active: Potency [1] 0.332 µM | Potency [2] 14.8 µM | Potency [3] 0.332 µM | Potency [4] 2.35 µM | Potency [5] 2.96 µM | Potency [6] 5.9 µM | Potency [12] 1.48 µM

CCOc1cc(N)c(Cl)cc1C(=O)NCC1CN(Cc2ccc(F)cc2)CCO1 (stereo not given)
inactive: viability [1] 114% | Potency [2] | Potency [9] | Potency [3] | Potency [10] | Potency [5] | Potency [6] | Potency [7] | Potency [12] | Potency [11]

COc1ccc(C(=O)CC(=O)c2ccc(C(C)(C)C)cc2)cc1
inactive: Potency [11]
active: Potency [1] 5.9 µM | Potency [2] 5.26 µM | Potency [3] 1.66 µM | Potency [4] 2.64 µM | Potency [10] 3.72 µM | Potency [5] 5.26 µM | Potency [6] 0.935 µM | Potency [8] 7.43 µM

COc1c(N2CCNC(C)C2)c(F)cc2c(=O)c(C(=O)O)cn(C3CC3)c12 (stereo not given)
inactive: viability [1] 135% | Potency [2] | Potency [3] | Potency [6] | Potency [7] | Potency [12] | Potency [8]

Cc1cccc(N(C)C(=S)Oc2ccc3ccccc3c2)c1
active: Potency [2] 20.9 µM
inactive: viability [1] 112% | Potency [9] | Potency [10] | Potency [5] | Potency [12] | Potency [8]

C1CCC(C(CC2CCCCN2)C2CCCCC2)CC1 (stereo not given)
active: Potency [1] 18.7 µM | Potency [2] 11.8 µM | Potency [9] 20.9 µM | Potency [3] 13.2 µM | Potency [4] 8.33 µM | Potency [5] 18.7 µM | Potency [6] 10.5 µM | Potency [7] 11.8 µM | Potency [12] 23.5 µM | Potency [11] 8.33 µM | Potency [8] 9.35 µM

CCCCS(=N)(=O)CCC(N)C(=O)O (stereo not given)
inactive: Potency [2] | Potency [5] | Potency [7] | Potency [12] | Potency [11] | Potency [8]
active: Potency [3] 13.2 µM | Potency [6] 18.7 µM

Clc1ccccc1CN1CCc2sccc2C1
inactive: Potency [7]

CC(C)OC(=O)C(C(=O)OC(C)C)=C1SC=CS1
inactive: Potency [9] | Potency [3] | Potency [4] | Potency [5] | Potency [6] | Potency [12] | Potency [8]

CCCCCCNC(=O)n1cc(F)c(=O)[nH]c1=O
inactive: Potency [5] | Potency [6] | Potency [8]
active: Potency [4] 5.26 µM

O=C(N[C@H](CO)[C@H](O)c1ccc([N+](=O)[O-])cc1)C(Cl)Cl
inactive: viability [1] 115% | Potency [9] | Potency [3] | Potency [8]

C[C@@H]1CN(c2c(F)c(N)c3c(=O)c(C(=O)O)cn(C4CC4)c3c2F)C[C@H](C)N1
inactive: viability [1] 160% | Potency [9] | Potency [3] | Potency [5] | Potency [6] | Potency [7] | Potency [11] | Potency [8]

NC(=O)c1ccc2[nH]ccc2c1
inactive: Potency [2] | Potency [4] | Potency [5] | Potency [7] | Potency [11] | Potency [8]

CCN[C@H]1C[C@H](C)S(=O)(=O)c2sc(S(N)(=O)=O)cc21
inactive: Potency [2] | Potency [5] | Potency [8]

CCC(C)(C)c1ccc(CC(C)CN2C[C@@H](C)O[C@@H](C)C2)cc1 (stereo not given in full)
inactive: Potency [12]

CC(N)C12CC3CC(CC(C3)C1)C2 (stereo not given)
inactive: viability [1] 118% | Potency [9] | Potency [3] | Potency [4] | Potency [5] | Potency [6] | Potency [7] | Potency [12] | Potency [11] | Potency [8]

CC(C)(Sc1cc(C(C)(C)C)c(O)c(C(C)(C)C)c1)Sc1cc(C(C)(C)C)c(O)c(C(C)(C)C)c1
active: Potency [2] 3.32 µM | Potency [5] 6.62 µM
inactive: viability [1] 149% | Potency [8]

— PubChem BioAssay (NCATS)
